# Data reported in PubChem BioAssay AID1942 (Johns Hopkins Ion Channel Center, 2009).
# Screen size: about 2,400 compounds; about 580 (24%) were called active.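 How the source made its calls: active means activity change at or above the mean plus 3 SD of buffer wells without dofetilide, per plate; inactive means the rest.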 The list is a sample of the results.
# Target: Potassium voltage-gated channel subfamily KQT member 2 (Rattus norvegicus) (UniProt O88943)
# Assay: rat KCNQ2 channel activation by compounds alone, confirmation, counter-screen for hERG block protector project, cell-based, CHO, FluxOR thallium flux (AID 1942);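 further: normalized value minus buffer-control mean plus three SD of buffer wells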
# Conditions: CHO-KCNQ2 cells, FluxOR thallium flux fluorescence; at 10 µM; hits give high values
# Sequence of Potassium voltage-gated channel subfamily KQT member 2 (Rattus norvegicus) (O88943 whole entry, looked up): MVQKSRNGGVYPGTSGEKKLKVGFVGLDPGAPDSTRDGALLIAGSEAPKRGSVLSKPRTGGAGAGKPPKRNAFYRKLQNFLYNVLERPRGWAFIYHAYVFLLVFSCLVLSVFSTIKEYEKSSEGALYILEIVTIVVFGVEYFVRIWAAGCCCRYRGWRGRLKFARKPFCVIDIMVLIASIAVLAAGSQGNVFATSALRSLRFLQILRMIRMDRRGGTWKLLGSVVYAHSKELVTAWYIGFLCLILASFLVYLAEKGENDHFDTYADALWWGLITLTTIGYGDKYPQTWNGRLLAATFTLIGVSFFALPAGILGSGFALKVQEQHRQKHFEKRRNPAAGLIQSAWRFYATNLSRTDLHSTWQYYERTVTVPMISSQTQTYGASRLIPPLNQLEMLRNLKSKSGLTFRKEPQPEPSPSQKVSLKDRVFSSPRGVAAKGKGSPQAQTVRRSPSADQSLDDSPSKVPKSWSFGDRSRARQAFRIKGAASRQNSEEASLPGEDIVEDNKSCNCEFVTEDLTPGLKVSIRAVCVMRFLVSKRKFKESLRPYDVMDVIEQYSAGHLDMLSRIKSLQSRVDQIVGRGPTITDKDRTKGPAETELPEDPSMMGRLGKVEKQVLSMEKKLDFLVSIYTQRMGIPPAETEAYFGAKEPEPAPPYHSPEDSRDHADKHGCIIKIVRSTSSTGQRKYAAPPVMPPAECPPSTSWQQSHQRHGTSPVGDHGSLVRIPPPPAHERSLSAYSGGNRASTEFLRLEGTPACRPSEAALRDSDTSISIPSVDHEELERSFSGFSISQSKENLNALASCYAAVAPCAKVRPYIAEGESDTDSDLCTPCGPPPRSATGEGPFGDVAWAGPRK
row,Compound,"activity change, less the hit threshold"
1,Cc1cccc(OCC(=O)NC(=S)N2CCCc3ccccc32)c1,-23.9% (inactive)
2,COc1ccc(C(=O)O/N=C(\N)c2ccccn2)cc1[N+](=O)[O-],-10.2% (inactive)
3,COc1ccc(C(=O)NC(=S)N2CCC(C)CC2)cc1Br,51% (active)
4,COc1ccccc1Cn1c(=S)[nH]c2ccc(Br)cc2c1=O,-7.4% (inactive)
5,COC(=O)Cc1[nH]n(-c2nc3ccccc3s2)c(=O)c1C(C)=Nc1ccc(C)cc1,-15.8% (inactive)
6,Cc1ccc(-c2noc(CCC(=O)NC3CCCC3)n2)cc1,-9.6% (inactive)
7,O=C1CSC(=S)N1/N=C/c1cc(Br)ccc1O,-6.3% (inactive)
8,CCOc1ccccc1NC(=O)C(=O)CC(=O)c1cccc(OC)c1,-8.6% (inactive)
9,COc1ccccc1/C=C1\SC(=S)N(NS(=O)(=O)c2ccc(C)cc2)C1=O,-24.5% (inactive)
10,COc1ccc(-c2cc(C(=O)Nc3ccccc3SC)no2)cc1,-15.3% (inactive)
11,Cc1cc(C)cc(-n2c(C)cc(/C=N/NC(=O)CN(c3c(C)cccc3C)S(C)(=O)=O)c2C)c1,-19.4% (inactive)
12,Cc1ccnc(SCCn2c(N3CC(C)OC(C)C3)nc3c2c(=O)n(C)c(=O)n3C)n1 (stereo unspecified),-16.5% (inactive)
13,CCCCOC(=S)NC(=O)c1sc2ccccc2c1Cl,71.2% (active)
14,Nc1nonc1-n1nnc(C(=O)N/N=C/c2cccc(Cl)c2Cl)c1CN1CCCC1,-9.3% (inactive)
15,CC(C)N1CC(C(=O)Nc2ccc(Cl)c(Cl)c2)CC1=O (stereo unspecified),-15.3% (inactive)
16,Cc1[nH]n2c(=O)cc(C(C)(C)C)nc2c1-c1ccccc1,14.6% (active)
17,COc1ccc(/C=C2\SC(=N)N(c3nccs3)C2=O)cc1OC,-16.2% (inactive)
18,O=C(CCC(=O)N1CCN(S(=O)(=O)c2ccccc2)CC1)c1cccs1,-13.6% (inactive)
19,CNC(=S)N/N=C/c1cc(Br)cc(Br)c1O,-6.6% (inactive)
20,O=C(COC(=O)/C=C/c1ccc2c(c1)OCO2)NC1CC1,-11.4% (inactive)
21,COc1ccccc1C1C(C(=O)c2ccc(C)o2)=C(O)C(=O)N1c1cc(C)on1 (stereo unspecified),-9.3% (inactive)
22,COC(=O)c1cc2sc(Cl)cc2n1CC(=O)NCC1CCCO1 (stereo unspecified),-16.1% (inactive)
23,Cc1cc(C(F)(F)F)n(-c2ccc(N)cc2)n1,-13.2% (inactive)
24,O=C(CN1C(=O)S/C(=C\c2cccs2)C1=O)Nc1ccc(O)c(C(=O)O)c1,-14% (inactive)

row,Compound,"activity change, less the hit threshold"
1,CC(C)(C)c1cc(CCC(=O)NCc2ccncc2)cc(C(C)(C)C)c1O,-15.7% (inactive)
2,O=C(NC(=S)N1CCCc2ccccc21)c1ccc([N+](=O)[O-])cc1,15.1% (active)
3,CC1(C)Cc2c(sc3[nH]c(=S)n(Cc4ccccc4)c(=O)c23)CO1,11.3% (active)
4,CCN(CC)CCCNC(=O)c1cn(-c2cccc(OC)c2)c(=O)c2ccccc12,-18.5% (inactive)
5,O=C(CCNC(=O)C1CCN(S(=O)(=O)c2ccc(F)cc2)CC1)NCc1ccc(Cl)cc1,-18.1% (inactive)
6,CCC1(c2ccc(Cl)cc2)NC(=S)N(c2ccc(C)c(C)c2)N1 (stereo unspecified),101% (active)
7,COc1ccc2nc(NC(=S)NC(=O)c3ccco3)sc2c1,27.9% (active)
8,Cc1ccc(OCC(=O)NC(=S)Nc2ccc(Br)cn2)cc1,12.4% (active)
9,C=CCn1c(O)c(N=NC(=S)Nc2ccc(OC)c(Cl)c2)c2ccccc21,3.8% (active)
10,Cc1sc2ncnc(SCC(=O)NC(=O)c3cccn3C)c2c1C,-2.4% (inactive)
11,CCn1c2ccccc2c2cc(NC(=O)COc3ccccc3)ccc21,-20.7% (inactive)
12,CCOC(=O)N1CCN(C(=O)c2ccc(CN(c3ccc(C)c(C)c3)S(C)(=O)=O)cc2)CC1,-15.6% (inactive)
13,O=C(Nn1c(O)c(C=C2N=c3ccccc3=N2)sc1=S)c1cccc(Cl)c1,-23.1% (inactive)
14,CCNC(=S)Nc1nc2c(cc1C(=O)OCC)CCCC2,6.4% (active)
15,COc1cc(NC(=O)c2ccccc2OCc2ccccc2)cc(OC)c1OC,-26.8% (inactive)
16,COc1cc2c(cc1OC)C(C)N(C(=S)NC(=O)c1ccccc1)CC2 (stereo unspecified),-10.9% (inactive)
17,O=C(COc1ccccc1)NC(=S)Nc1ccc2c(c1)Cc1ccccc1-2,-19.3% (inactive)
18,CCc1nnc(NC(=O)c2c(C)nn(-c3ccccc3)c2Cl)s1,-4.8% (inactive)
19,Cc1ccc(-c2csc3nc[nH]c(=S)c23)cc1,41% (active)
20,COc1cccc(OC)c1OCCOCCN1CCN(C)CC1,-21% (inactive)
21,O=C(NC1CCCC1)c1ccc(Br)o1,-20.5% (inactive)
22,O=C1NC(=S)SC1=C1CCCCCC1,58.8% (active)
23,O=C(O)C1CCN1C1CCCCC1 (stereo unspecified),-22.9% (inactive)
24,CC(=O)c1c(N2CCCC2)[nH]c(-c2ccccc2)nc1=S,-6% (inactive)

row,Compound,"activity change, less the hit threshold"
1,CCOC(=O)N1CCN(C(=O)COC(=O)c2cc(Cl)c(O)c(Cl)c2)CC1,-13.4% (inactive)
2,CCOC(=O)N1CCN(C(=O)CSc2nnc(-c3ccccc3OC)o2)CC1,-10.3% (inactive)
3,O=C(NC(=S)Nc1ccccn1)c1cc(-c2ccccc2)nc2ccccc12,-12% (inactive)
4,CSc1ccccc1NC(=S)NCc1ccc(Cl)cc1,-17.2% (inactive)
5,CC1CN(S(=O)(=O)c2ccc(-c3nc4ccccc4s3)cc2)CC(C)O1 (stereo unspecified),-3.8% (inactive)
6,CC1CN(C(=S)NC(=O)c2ccc(Cl)cc2)CC(C)O1 (stereo unspecified),-3.2% (inactive)
7,C=CCN(c1ccccc1)S(=O)(=O)c1cccc(C(=O)Nc2nnc(SCC)s2)c1,-20.2% (inactive)
8,CN(Cc1cnn(C)c1)C(=O)C1CCC(=O)N(Cc2cccc(C(F)(F)F)c2)C1 (stereo unspecified),-19.6% (inactive)
9,O=C(NC(=S)N1CCN(Cc2ccc3c(c2)OCO3)CC1)c1ccc(Cl)cc1,36.3% (active)
10,Cc1ccc(OCc2ccoc2C(=O)O)cc1C,23.9% (active)
11,COc1ccccc1C(=O)Nc1ccnn1C1CCN(C(=O)c2ccoc2C)CC1,-12.1% (inactive)
12,CC1CCCCC1NC(=S)NC(=O)c1sc2ccccc2c1Cl (stereo unspecified),-10% (inactive)
13,CC1Cc2cc(S(=O)(=O)NCc3ccccc3)ccc2N1C(=O)C1CCC1 (stereo unspecified),-20.4% (inactive)
14,Cc1c(N2C(=O)/C(=C\c3ccccc3O)SC2=S)c(=O)n(-c2ccccc2)n1C,68.6% (active)
15,N#Cc1c(-c2ccco2)c2c([nH]c1=S)CCCC2,-16.2% (inactive)
16,O=C(/C=C/c1ccccc1)Nc1ccc(S(=O)(=O)N2CCOCC2)cc1,-12.6% (inactive)
17,COc1ccc(CCNC(=O)C2CCCN(S(C)(=O)=O)C2)cc1 (stereo unspecified),-23.4% (inactive)
18,Cc1ccc(C(=O)NC(=S)Nc2ccccc2C(F)(F)F)cc1,-24.5% (inactive)
19,Clc1ccc(Nc2ccc(Cl)nn2)cc1,7.4% (active)
20,CCOC(=O)c1sc(=S)n2c1[nH]c(=O)c1ccc(C(=O)OC)cc12,79.4% (active)
21,COc1ccc(CN(Cc2cccnc2)C(=S)NCCc2ccccc2)cc1OC,-13.1% (inactive)
22,COc1ccc2[nH]c3c(=O)n(CCN4CCOCC4)cnc3c2c1,-15.3% (inactive)
23,COc1ccc(Cc2c(O)nc(SCC(=O)NC(C)(C)C)[nH]c2=O)cc1,-19.2% (inactive)
24,O=S(=O)(c1ccc(F)cc1)N1CCN(c2ccc(F)cc2)CC1,-13.8% (inactive)

row,Compound,"activity change, less the hit threshold"
1,O=C(NCCc1ccc(F)cc1)c1coc(=O)c(Br)c1,-6% (inactive)
2,O=C(O)c1cc(-c2cccc([N+](=O)[O-])c2)n[nH]1,-19.6% (inactive)
3,S=c1[nH]cnc2scc(-c3ccc(Cl)cc3)c12,18.2% (active)
4,CCC(=O)N1CCN(c2nc(CC)nc3sc4c(c23)CCCC4)CC1,-43.7% (inactive)
5,O=C(NC(=S)Nc1ccccc1Cl)c1csnn1,71.3% (active)
6,CCOc1ccccc1NC(=S)NC(=O)c1ccco1,-5.9% (inactive)
7,CC(C)OC(=O)c1c(NC(=O)c2ccco2)sc2c1CCCCC2,-27.5% (inactive)
8,O=C(COC(=O)c1cnccn1)c1ccc(Cl)cc1,-17% (inactive)
9,O=C(Nc1ccccc1)O/N=C/c1ccncc1,-19.6% (inactive)
10,CCCCN(C(=O)CC1CCCC1)c1c(N)n(CC(C)C)c(=O)[nH]c1=O,-9.9% (inactive)
11,Cc1ccc(C)n1-n1c(C)nc2scc(-c3ccccc3)c2c1=O,-30.9% (inactive)
12,O=C(Nc1ccccc1C(=O)O)c1cncc(Br)c1,-3% (inactive)
13,C/C(=N\Nc1cc(N2CCOCC2)ncn1)c1cccc([N+](=O)[O-])c1,-15.9% (inactive)
14,CCOc1ccc(C(=O)N/N=C/c2cc([N+](=O)[O-])cs2)cc1,-17.4% (inactive)
15,Cc1ccc(N/C=C/C(=O)c2cccs2)cc1,-18% (inactive)
16,CCOC(=O)N/N=C\c1ccc(-c2cc(Cl)ccc2Cl)o1,-17.6% (inactive)
17,O=C(NCc1cccnc1)c1ccc(NS(=O)(=O)c2ccc(F)cc2)cc1,-4.9% (inactive)
18,CCOc1ccc(NC(=O)CS(=O)CC(=O)NC2CCCc3ccccc32)cc1 (stereo unspecified),-13.6% (inactive)
19,O=C(Nc1nnc(-c2ccc3c(c2)CCCC3)o1)c1ccc(Cl)cc1Cl,30.2% (active)
20,CC(C)N(Cc1ccccc1)C(=S)NC(=O)C1(C)CC1(Cl)Cl (stereo unspecified),32.4% (active)
21,CC1(C)CC2CC(C)(CN2C(=S)NC(=O)c2ccccc2Cl)C1 (stereo unspecified),23.3% (active)
22,O=C(CCl)NCCN1C(=O)S/C(=C\c2cccnc2)C1=O,-19% (inactive)
23,CSC(=S)N/N=C/c1ccc(Br)cc1,-6.8% (inactive)
24,CC(=O)c1c(C)nc(C)nc1NC(=O)C(C)C,-17.2% (inactive)
